CHX counter: counter-screen for Shiga toxin inhibitors: cycloheximide protein synthesis inhibition | cell reporter, cycloheximide protein synthesis inhibition counterscreen | max response, % | actives 12% (n = 300,000) | AID 2314; in the data active = max response mostly above about 13%, no sharp cut-off; inactive = mostly below about 14%; also: read at 38.3 µM for the half of the compounds with a filed dose
RE007 growth inh: less growth of the S. pombe RE007 Vpr strain | Potency, µM (titrated, usually from 92.2 µM), actives largely listed as inhibitors | actives 0.21% (n = 360,000) | S. pombe RE007 Vpr strain, BacTiter-Glo ATP luminescence, 24 h | AID 651644; active = well fitted falling curve with a large enough effect; inconclusive = small, poorly fitted or top-dose-only effect; inactive = no such curve, though single readings can be large or run the other way; also: nearly all actives have a fitted effect of over 50% in size
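Fission yeast RE007 carrying one integrated HIV-1 vpr copy, seeded at OD 0.01 in PMG+AL medium with 23 nL pinned compound. Grown 24 h at 30 degrees; viability read by BacTiter-Glo luminescence after 5 min.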
Tb PYK inh: blocks Trypanosoma brucei pyruvate kinase. Q57TT1. TbPYK enzyme, Kinase-Glo Plus ATP luminescence, 45 min. Potency, µM (titrated, usually from 76.8 µM), actives largely listed as inhibitors. actives 0.12% (n = 410,000). AID 624173; also: nearly all actives have a fitted effect of over 50% in size
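Enzyme and substrate buffer are dispensed first and compound is pin-transferred. ADP at 130 uM final then starts the reaction, which runs 45 min at room temperature. Detection reagent is added for 10 min before luminescence is imaged.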
FBPA Giardia inh: Giardia lamblia aldolase inhibition; A8B2U2; purified Giardia FBPA; Potency, µM (doses to about 59.6 µM), usual class: inhibitors; actives 0.71% (n = 290,000); also: nearly all actives have a fitted effect of over 55% in size
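Giardia FBPA (40 nM reagent) was preincubated 10 min at RT with compound (up to 57.5 uM final), then substrate plus GAPDH/TPI/NAD/arsenate coupling system with diaphorase/resazurin was added; resorufin fluorescence (525/598 nm) was read after 20 min.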
Shiga toxin inh: inhibitors of Shiga toxin in Vero cells; Vero cells, Shiga toxin protein synthesis inhibition reporter; AID 2315; inhibition, % at 38.7 µM; actives 9.2% (n = 290,000); in the data active = inhibition mostly above about 28%, no sharp cut-off; inactive = mostly below about 43%
LmPK inhibitor: LmPK (Leishmania mexicana) enzyme inhibition. Q27686. purified LmPK, Kinase-Glo ATP luminescence, 1 h. Potency, µM (highest dose often 57.5 µM), hits mostly inhibitors. actives 0.37% (n = 290,000). AID 1721
Target sequence (Q27686 whole entry, looked up): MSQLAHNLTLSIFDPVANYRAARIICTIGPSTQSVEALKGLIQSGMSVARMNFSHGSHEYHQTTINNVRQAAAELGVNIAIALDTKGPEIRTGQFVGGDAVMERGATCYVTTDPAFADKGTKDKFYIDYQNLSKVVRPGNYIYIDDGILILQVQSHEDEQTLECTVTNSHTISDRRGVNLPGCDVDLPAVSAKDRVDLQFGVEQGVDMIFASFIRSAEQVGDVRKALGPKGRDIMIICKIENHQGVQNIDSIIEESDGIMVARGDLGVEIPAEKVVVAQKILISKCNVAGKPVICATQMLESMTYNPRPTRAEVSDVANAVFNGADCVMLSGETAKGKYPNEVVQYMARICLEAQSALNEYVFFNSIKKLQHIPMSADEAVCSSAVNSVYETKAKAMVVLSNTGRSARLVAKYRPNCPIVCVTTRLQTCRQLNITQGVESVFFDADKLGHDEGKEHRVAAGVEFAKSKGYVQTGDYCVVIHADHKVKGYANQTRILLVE
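Purified LmPK (0.1 nM) converted ADP (0.1 mM) to ATP with PEP (0.5 mM) in imidazole buffer pH 7.2 with KCl and MgCl2, 1 h at room temperature. ATP was read by Kinase-Glo luminescence; data normalized to uninhibited and no-enzyme controls.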
Each line names hits and unclear results; the compound was inactive in the other large screens. This excerpt belongs to a sample that is enriched for hits. Unless noted, calls follow the shape of the dose curve; as a rule, active = well fitted curve in the direction sought with a large enough effect; inconclusive = small, poorly fitted or top-dose-only effect, or another doubt; inactive = no such curve, though single readings can be large; an effect the other way counts as inactive or inconclusive.

Cc1ccc(C2=NS(=O)(=O)N(C)C(C(=O)Nc3ccc(F)cc3F)=C2)cc1	Shiga toxin inh 16
Cc1cccc(N(Cc2cc3ccccc3[nH]c2=O)C(=O)c2cccc(Cl)c2)c1	none (no result: CHX counter, RE007 growth inh, FBPA Giardia inh, Shiga toxin inh, LmPK inhibitor)
Cc1ccc2nc(-c3ccc(NC(=O)CCN4C(=O)c5ccccc5C4=O)cc3)sc2c1	CHX counter 55, Shiga toxin inh 79
O=S(=O)(c1ccc(-c2nc3ccccc3s2)cc1)N1CCCC1	CHX counter 24
COc1cccc(C(=O)OCCN2CCOCC2)c1	Shiga toxin inh 21
CCOc1ccccc1NS(=O)(=O)c1c(C)nc2sccn2c1=O	none (no result: CHX counter, RE007 growth inh, FBPA Giardia inh, Shiga toxin inh, LmPK inhibitor)
C=CCn1c(=O)c(C(=O)Nc2ccccc2C)c(O)c2ccccc21	CHX counter 19
CCc1nc(-c2ccc(-c3ccc(OC)cc3)nc2OC)no1	CHX counter 40, Shiga toxin inh active
Cn1nc(-c2ccccc2)cc1NC(=O)c1ccccc1	CHX counter 12
Cc1ccc2c(=O)cc(C(=O)Nc3ccc(S(=O)(=O)N4CCCCCC4)cc3)oc2c1C	none (no result: CHX counter, RE007 growth inh, FBPA Giardia inh, Shiga toxin inh, LmPK inhibitor)
CCC(=O)N1CCc2cc(Br)cc(S(=O)(=O)N3CCN(c4ccc(C)cc4)C(C)C3)c21 (configuration not stated)	none (no result: CHX counter, RE007 growth inh, FBPA Giardia inh, Shiga toxin inh, LmPK inhibitor)
COc1ccc(C2c3[nH]c4ccccc4c3CCN2C(=O)c2cn3ccccc3n2)c(F)c1 (configuration not stated)	CHX counter 30, Shiga toxin inh 53
COc1cccc(CNC(=O)CCC2CCCN(C(=O)c3ccoc3)C2)c1 (configuration not stated)	none
COc1ccccc1NC(=O)c1cc2ccccc2o/c1=N\O	none
Cc1ccc(NC(=O)Cn2cnc3c(=O)n(C)c(=O)n(C)c32)c(C)c1	none
O=C(c1cccs1)N1CCCc2cc(NS(=O)(=O)c3ccc(Br)cc3)ccc21	none (no result: CHX counter, RE007 growth inh, FBPA Giardia inh, Shiga toxin inh, LmPK inhibitor)
COc1ccc(Nc2nc(-c3sc(C)nc3C)cs2)cc1	CHX counter 13
Nc1nnnn1-c1ccccc1	none (no result: CHX counter, RE007 growth inh, FBPA Giardia inh, Shiga toxin inh, LmPK inhibitor)
Cc1ccc(N(CC(=O)Nc2cc(C)ccc2C)S(=O)(=O)c2c(C)noc2C)cc1	none (no result: CHX counter, RE007 growth inh, FBPA Giardia inh, Shiga toxin inh, LmPK inhibitor)
Fc1ccc(-c2nc3nc4ccccc4nc3n2Cc2ccco2)cc1	CHX counter 44, Shiga toxin inh 125
COC(=O)c1cc2sccc2n1Cc1nc(-c2ccc(C)cc2)oc1C	none (no result: CHX counter, RE007 growth inh, FBPA Giardia inh, Shiga toxin inh, LmPK inhibitor)
COc1cccc(NC(=O)CN(C)C(=O)CSc2nc(C)cc(C)n2)c1	none (no result: CHX counter, FBPA Giardia inh, Shiga toxin inh, LmPK inhibitor)
COc1ccccc1-n1cnc2cc(NCc3ccccn3)ccc21	CHX counter 38, Shiga toxin inh 113
COc1ccc(C(=O)Nc2cccc(/C=C/c3nc4ccccc4c(=O)[nH]3)c2)cc1	CHX counter 20, Shiga toxin inh 107
COc1ccc(C(=O)OCCc2ccc(O)cc2)cc1	CHX counter 38, Shiga toxin inh 50
O=C(NCCc1ccncc1)Nc1ccc(F)cc1	none
CC(=O)c1c(C)[nH]c2ccccc2c1=O	none
CC(=O)O[C@@]12CO[C@@H]1C[C@H](O)[C@@]1(C)C(=O)[C@H](O)C3=C(C)[C@@H](OC(=O)[C@H](O)[C@@H](NC(=O)OC(C)(C)C)c4ccccc4)C[C@@](O)([C@@H](OC(=O)c4ccccc4)[C@H]21)C3(C)C	none (no result: CHX counter, RE007 growth inh, FBPA Giardia inh, Shiga toxin inh, LmPK inhibitor)
Cc1ccc(C)c(/C(O)=C2/C(=O)C(=O)N(CCN3CCOCC3)C2c2ccc(C)o2)c1 (configuration not stated)	none
O=C(c1noc2c1CCCC2)N1CCc2c([nH]c3ccccc23)C1c1ccccn1 (configuration not stated)	CHX counter 8.4
COc1ccc(NC(=O)N2CCC3(CC2)CCN(C(=O)c2cnccn2)CC3)cc1	none (no result: CHX counter, RE007 growth inh, Shiga toxin inh, LmPK inhibitor)
CC(=O)c1nnn(-c2c(F)cccc2F)c1C	CHX counter 12.2
COc1cccc(C(=O)NC2=NCCS2)c1	CHX counter 29.3, Shiga toxin inh 41.5
CCCn1c(C)nc2c(NCCCN(C)C)nc(C)nc21	none (no result: CHX counter, RE007 growth inh, Tb PYK inh, Shiga toxin inh, LmPK inhibitor)
O=C1/C(=C/c2cccc(O)c2)SC(=S)N1CC1CCCO1 (configuration not stated)	CHX counter 32, Shiga toxin inh 72
O=c1/c(=C/c2ccc([N+](=O)[O-])cc2)sc2n1CCCN=2	CHX counter 35.4, Shiga toxin inh 45.7
Cc1cccc(CNc2cc(-c3ccccc3C)ncn2)c1	none (no result: CHX counter, RE007 growth inh, Tb PYK inh, Shiga toxin inh, LmPK inhibitor)
COCCN(C(C)=O)c1nnc(-c2ccccn2)s1	CHX counter 18

From PubChem BioAssay
